In all, about 16,000 sequences were measured (“e-score”: median about -0.044, highest 2% from about 0.38 on). This excerpt belongs to a sample that is enriched for the highest values.

The test concerns the target T1, GST-NbGlk1(82-244) (Nicotiana benthamiana).
T1 chain: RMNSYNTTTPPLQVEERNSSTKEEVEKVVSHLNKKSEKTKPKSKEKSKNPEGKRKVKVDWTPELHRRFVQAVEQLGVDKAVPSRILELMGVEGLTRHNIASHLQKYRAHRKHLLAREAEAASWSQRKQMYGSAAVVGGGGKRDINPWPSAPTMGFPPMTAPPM
In words: protein-binding microarray; NbGlk1 is a Golden2-like transcription factor of Nicotiana benthamiana; high values mean tight binding. The note with it: protein: recombinant; tags: GST (pTH6838); dsDNA, one strand shown.
For the sequence AGATTCTG, the binding signal was determined as 0.4694 ± 0.00442 E-score.
Turning to AATCAGAG, the binding signal turned out to be 0.229 ± 0.0948 E-score.
For ATCCAAAC, the binding signal is 0.241 ± 0.133 E-score.
With ATTCCTTA, the binding signal amounted to 0.228 ± 0.0221 E-score.
AAATTTCC: the binding signal worked out at 0.305 ± 0.0382 E-score.
Consider ACACAAAT, for which the binding signal turned out to be 0.204 ± 0.00827 E-score.
The figure for AGGCAGAT is 0.213 ± 0.0549 E-score; for AATCGCAT it is 0.274 ± 0.0414 E-score; for ATCCACTA it is 0.247 ± 0.0967 E-score.
As to AAGAAATA, the binding signal turned out to be 0.222 ± 0.0864 E-score.
On to AGATCACG, for which the binding signal came out at 0.26 ± 0.003 E-score.
Take ATCTTGTG: the binding signal is 0.318 ± 0.0738 E-score.
As to AATCTCAG, the binding signal came to 0.428 ± 0.00714 E-score.
AGAAGATC: the binding signal was found to be 0.383 ± 0.0277 E-score.
In the case of CAATCTCA, the binding signal amounted to 0.329 ± 0.0291 E-score.
For AAATCGTC, the binding signal was determined as 0.354 ± 0.0288 E-score.
The figure for ATTCCCGG is 0.283 ± 0.0331 E-score; for ATACGCAA it is 0.311 ± 0.105 E-score.
For ATGGTATC, the binding signal stood at 0.2 ± 0.0619 E-score.
As to ACAGAATA, the binding signal was 0.257 ± 0.0299 E-score.
On to ATCTCTGA, for which the binding signal is 0.269 ± 0.143 E-score.
As to AAGATCCA, the binding signal was determined as 0.24 ± 0.0941 E-score.
The figure for ACATATCC is 0.214 ± 0.0275 E-score.
For the sequence AAAATCGA, the binding signal came to 0.381 ± 0.0174 E-score.
In the case of ATTTGTAG, the binding signal is 0.21 ± 0.125 E-score.
With ATTCGTAA, the binding signal was determined as 0.208 ± 0.00392 E-score.
Take ACAAGGAT: the binding signal amounted to 0.227 ± 0.00244 E-score.
On to AATCGCTG, for which the binding signal was determined as 0.234 ± 0.00581 E-score.
As for AGATCCAG, the binding signal is 0.261 ± 0.0749 E-score.
As for ATTCCCTC, the binding signal was determined as 0.372 ± 0.0111 E-score.
For ATATGCAC, the binding signal stood at 0.266 ± 0.0704 E-score.
As for AATCATAG, the binding signal was determined as 0.246 ± 0.0935 E-score.
In the case of ATTTCACG, the binding signal was found to be 0.242 ± 0.0818 E-score.
AAATTCGG: the binding signal was determined as 0.227 ± 0.0723 E-score.
ATATGAAG: the binding signal is 0.207 ± 0.0492 E-score.
Take ATCCCAAG: the binding signal amounted to 0.206 ± 0.0761 E-score.
The figure for ATTGCGTA is 0.367 ± 0.0361 E-score; for ATTTTCCC it is 0.304 ± 0.0203 E-score.
Consider AAAATCCC, for which the binding signal was found to be 0.41 ± 0.0189 E-score.
With ATAGATTA, the binding signal came to 0.339 ± 0.0049 E-score.
As for AACTAGAT, the binding signal came out at 0.208 ± 0.0834 E-score.
Take ATCCAAAA: the binding signal worked out at 0.261 ± 0.0307 E-score.
As to ATCTCCAG, the binding signal was 0.293 ± 0.0251 E-score.
Turning to AGATTGCT, the binding signal was 0.426 ± 0.00629 E-score.
As to CAATCCAG, the binding signal amounted to 0.291 ± 0.00762 E-score.
The figure for AATAGATA is 0.245 ± 0.0719 E-score; for CAAATCCC it is 0.315 ± 0.0145 E-score; for AAGATCGA it is 0.225 ± 0.00987 E-score.
Turning to ATTTGCGA, the binding signal is 0.294 ± 0.051 E-score.
In the case of AATCAAAC, the binding signal was found to be 0.25 ± 0.0482 E-score.
For CAAATCGG, the binding signal is 0.252 ± 0.00458 E-score.
The figure for ATAAGATC is 0.33 ± 0.000581 E-score.
Consider ATATTGTG, for which the binding signal stood at 0.235 ± 0.0938 E-score.
Consider ACAAATCC, for which the binding signal turned out to be 0.337 ± 0.0192 E-score.
In the case of ATAGGATC, the binding signal was 0.255 ± 0.0193 E-score.
AATCTTGG: the binding signal amounted to 0.386 ± 0.0186 E-score.
For AATCCTGT, the binding signal amounted to 0.371 ± 0.0247 E-score.
Regarding ATTTCGTA, the binding signal stood at 0.399 ± 0.0199 E-score.
On to CAGATCTA, for which the binding signal turned out to be 0.249 ± 0.0194 E-score.
As for AATCCCGT, the binding signal was determined as 0.366 ± 0.0273 E-score.
The figure for AATCTACA is 0.401 ± 0.0303 E-score; for AATATCGT it is 0.322 ± 0.0372 E-score; for ATCTCGGA it is 0.36 ± 0.00407 E-score.
For ATTACCTG, the binding signal came to 0.213 ± 0.0963 E-score.
Turning to AACAGATT, the binding signal worked out at 0.426 ± 0.00502 E-score.
As to AGATCCCT, the binding signal is 0.298 ± 0.00953 E-score.
In the case of ATATATCC, the binding signal worked out at 0.262 ± 0.0686 E-score.
On to CAAATTTC, for which the binding signal is 0.232 ± 0.00396 E-score.
As to ATCTCACC, the binding signal is 0.317 ± 0.00666 E-score.
In the case of ATAATTTC, the binding signal worked out at 0.227 ± 0.0306 E-score.
With ATCTTTAG, the binding signal was found to be 0.26 ± 0.0391 E-score.
The figure for ATATTTCG is 0.347 ± 0.00521 E-score.
The figure for ATTACTAG is 0.207 ± 0.0664 E-score; for ATGGAATC it is 0.385 ± 0.0354 E-score.
Take AAGAGATC: the binding signal worked out at 0.377 ± 0.0169 E-score.
As to CAATCTGG, the binding signal worked out at 0.4139 ± 0.000981 E-score.
Turning to AGCAATCC, the binding signal was found to be 0.412 ± 0.0143 E-score.
Take ATACATAT: the binding signal stood at 0.204 ± 0.0258 E-score.
As for ATTCCTAG, the binding signal is 0.202 ± 0.0268 E-score.
As to ATCCTCGA, the binding signal is 0.224 ± 0.0852 E-score.
The figure for ATCTGATG is 0.241 ± 0.0502 E-score; for ATAATCGC it is 0.207 ± 0.0834 E-score.
In the case of AAGATCGC, the binding signal was found to be 0.398 ± 0.00727 E-score.
As to AAATCTAA, the binding signal worked out at 0.4499 ± 0.000584 E-score.
The figure for ATGGATTC is 0.425 ± 0.0111 E-score.
The figure for AAATAAAG is 0.202 ± 0.0801 E-score.
